# “And” between values parts separate entries of the source, which are not always exact repeats. Identical values can stand only once. More than one record can exist for a structure, and the calls need not agree. The source made the active and inactive calls.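 The calls were made as follows, unless noted: active = mean z-score across replicates of 1.96 or higher in either the MELAS or the Rieske mutant cell line; inactive = the rest.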
# Legend:
# [1] = system: Hepatitis C virus NS3 helicase; experiment: blockers of NS3h binding to DNA – biochemical, fluorescence polarization, NIH Clinical Collection, primary screen (AID 743270; call rule not given here); conditions: NS3 helicase binding to Cy5-dT15 DNA, stronger effect = higher value, concentration not given here
# [2] = molecular target: Single-stranded DNA-binding protein (Escherichia coli (strain K12)) (UniProt P0AGE0); experiment: SSB-ssDNA binding inhibitors – biochemical, fluorescence polarization, NIH Clinical Collection, counter-screen for HCV NS3 helicase inhibitor project (AID 743271; in the data active = inhibition above about 28%); conditions: E. coli SSB-DNA binding, stronger effect = higher value, concentration not given here
# [3] = compounds distorting NS3 helicase fluorescence signal – biochemical, NIH Clinical Collection, artefact control for HCV NS3 helicase inhibitor project (AID 743272; call rule not given here;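 also: HCV NS3 helicase with a Cy5 labelled single stranded DNA probe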); conditions: fluorescence interference counterscreen, HCV NS3 helicase assay; stronger effect = lower value
# [4] = Wnt pathway potentiators raising nuclear beta-catenin – imaging, WNT3A-conditioned medium, mouse C2C12, NPC library, primary screen (AID 1117326; in the data active = nuclear beta-catenin stimulation mostly above about 4.2%, no sharp cut-off; inactive = mostly below about 10%); conditions: stronger effect = higher value
# [5] = stimulators of insulin release from INS-1E, primary screen, cell-based, 5 mM glucose, NPC library (AID 1117329;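 active = compound raises insulin release from rat beta cells at 5 mM glucose, no numeric limit stated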); conditions: rat INS-1E insulin secretion, at 10 µM, stronger effect = higher value
# [6] = growth inhibition of GSK3B-pretreated HCT116 cells – cell-based, CellTiter-Glo, 0.2 to 20 µM (AID 1117336;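 active = compounds lowering colon cancer cell viability after pretreatment blocking the GSK3B kinase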); conditions: HCT116 viability after GSK3B inhibitor, at 20 µM, stronger effect = higher value
# [7] = inhibition of endothelial tube formation, primary screen, imaging, VEGF stimulated, CD31 staining, tube area, NPC library (AID 1117340;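 active = compound that reduces growth-factor-driven endothelial tube area in a mixed cell culture, no cutoff stated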); conditions: VEGF-stimulated ADSC/ECFC co-culture, at 10 µM, stronger effect = higher value
# [8] = GLP1 release stimulators, primary, NCI-H716, NPC library (AID 1117341;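 active = compound raises GLP1 secretion from the human gut endocrine cells, with no numeric limit stated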); conditions: NCI-H716 cells, at 10 µM, stronger effect = higher value
# [9] = HCT116 colon cancer cell growth inhibition, primary screen, CellTiter-Glo luminescence, NPC library (AID 1117342;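 active = compounds that lower survival of HCT116 colon cancer cells in the luminescence readout, no numeric limit stated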); conditions: at 20 µM (top of the series)
# [10] = reduced SW480 viability measured with CellTiter-Glo, NPC library, primary (AID 1117343;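 active = compounds that lower viability of the colon cancer cells in the luminescence readout, with no numeric limit stated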); conditions: CellTiter-Glo luminescence; at 20 µM (top of the series)
# [11] = NPC library primary testing for decreased DLD-1 cell viability via CellTiter-Glo (AID 1117346;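 active = compounds that lower survival of DLD-1 colon cancer cells in the luminescence readout, no cutoff given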); conditions: DLD-1 viability, CellTiter-Glo luminescence; at 20 µM (top of the series)
# [12] = molecular target: 6-phosphogluconate dehydrogenase, decarboxylating (Homo sapiens) (UniProt P52209); experiment: inhibition of human phosphogluconate dehydrogenase – biochemical, recombinant enzyme, NADPH absorbance, primary screen (AID 1159550;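 active = at least 20% inhibition of 6-phosphogluconate dehydrogenase activity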); conditions: recombinant 6PGD, NADPH absorbance 341 nm; at 10 µM; stronger effect = higher value
# Sequence of 6-phosphogluconate dehydrogenase, decarboxylating (Homo sapiens) (P52209 whole entry, looked up): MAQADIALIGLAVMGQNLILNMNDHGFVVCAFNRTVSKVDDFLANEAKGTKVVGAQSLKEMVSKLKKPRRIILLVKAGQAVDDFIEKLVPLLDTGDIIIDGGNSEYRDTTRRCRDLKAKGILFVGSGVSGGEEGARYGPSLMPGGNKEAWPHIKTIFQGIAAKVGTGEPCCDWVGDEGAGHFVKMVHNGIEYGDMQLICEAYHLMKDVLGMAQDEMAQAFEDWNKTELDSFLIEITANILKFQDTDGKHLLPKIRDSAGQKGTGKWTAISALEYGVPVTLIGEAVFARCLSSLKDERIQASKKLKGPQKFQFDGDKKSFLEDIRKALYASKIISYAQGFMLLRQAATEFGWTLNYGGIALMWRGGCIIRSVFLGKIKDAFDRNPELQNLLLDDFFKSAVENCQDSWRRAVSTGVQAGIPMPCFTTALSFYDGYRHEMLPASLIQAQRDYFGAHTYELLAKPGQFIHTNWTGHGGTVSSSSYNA
# [13] = EMT-state selective cytotoxicity in co-culture – imaging, PC-3E GFP, TEM4-18 mCherry, primary screen (AID 1345086;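 active = compounds killing one labelled cell type while sparing the other, by normalised counts and ratio limits, not self-fluorescent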;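 as to all read-outs here: cells exposed to compound for 72 h before imaging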;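 as to red/green cell ratio (normalised): normalised mesenchymal count divided by normalised epithelial count so high means epithelial killing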); conditions: PC-3E GFP / TEM4-18 mCherry co-culture, imaging cell counts, at 1 µM; for red/green cell ratio (normalised): actives lie on both sides, counts scaled to control wells, 1 = unselective
# [14] = MELAS cybrid and Rieske KO viability enhancers – cell-based, MELAS cybrids, Rieske KO mouse fibroblasts, CellTiter-Glo, primary screen (AID 1508586); conditions: low glucose;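 also: z relative to plate mean and SD of compound and empty wells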
# [15] = molecular target: NAD(+) hydrolase SARM1 (Homo sapiens) (UniProt Q6SZW1); experiment: blocking NAD cleavage by SARM1 SAM-TIR – cell lysate, NAD-Glo luminescence (AID 1508614;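 active = compound whose remaining NAD level is above about 45 nM, limit read from the data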;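 also: higher remaining NAD means stronger inhibition of SARM1 NADase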); conditions: SAM-TIR HEK293T lysate NADase, at 1 µM, stronger effect = higher value
# Sequence of NAD(+) hydrolase SARM1 (Homo sapiens) (Q6SZW1 whole entry, looked up, the tested form may be a part): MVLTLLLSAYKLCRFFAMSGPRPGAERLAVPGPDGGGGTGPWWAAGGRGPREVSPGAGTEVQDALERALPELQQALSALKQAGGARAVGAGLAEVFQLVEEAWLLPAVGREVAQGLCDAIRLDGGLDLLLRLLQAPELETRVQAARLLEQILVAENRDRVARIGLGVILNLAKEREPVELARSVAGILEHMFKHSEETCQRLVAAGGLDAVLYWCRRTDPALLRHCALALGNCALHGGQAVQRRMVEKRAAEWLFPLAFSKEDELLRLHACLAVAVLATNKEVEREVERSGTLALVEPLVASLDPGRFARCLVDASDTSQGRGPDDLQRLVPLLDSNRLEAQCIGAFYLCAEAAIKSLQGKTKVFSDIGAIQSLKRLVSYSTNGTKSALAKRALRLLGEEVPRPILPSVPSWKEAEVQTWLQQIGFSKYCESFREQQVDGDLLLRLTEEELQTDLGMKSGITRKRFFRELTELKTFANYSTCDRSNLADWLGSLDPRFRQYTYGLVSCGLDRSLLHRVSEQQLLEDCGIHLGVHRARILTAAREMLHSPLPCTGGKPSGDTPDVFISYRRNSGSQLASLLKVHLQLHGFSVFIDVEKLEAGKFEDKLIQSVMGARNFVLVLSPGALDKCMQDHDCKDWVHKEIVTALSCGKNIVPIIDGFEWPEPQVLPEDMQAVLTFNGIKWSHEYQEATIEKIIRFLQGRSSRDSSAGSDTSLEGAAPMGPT
# [16] = molecular target: Mitogen-activated protein kinase 7 (Homo sapiens) (UniProt Q13164); experiment: Gal4-ERK5 driven luciferase induction – cell-based, HTS, primary screen (AID 1508626;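 active = luciferase signal above three times the same-plate solvent-only control wells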;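 also: luciferase driven by Gal4-ERK5 fusion binding five Gal4 sites before minimal TATA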); conditions: HeLa Gal4-ERK5 transactivation, 18 h, at 5 µM, stronger effect = higher value
# Sequence of Mitogen-activated protein kinase 7 (Homo sapiens) (Q13164 whole entry, looked up, the tested form may be a part): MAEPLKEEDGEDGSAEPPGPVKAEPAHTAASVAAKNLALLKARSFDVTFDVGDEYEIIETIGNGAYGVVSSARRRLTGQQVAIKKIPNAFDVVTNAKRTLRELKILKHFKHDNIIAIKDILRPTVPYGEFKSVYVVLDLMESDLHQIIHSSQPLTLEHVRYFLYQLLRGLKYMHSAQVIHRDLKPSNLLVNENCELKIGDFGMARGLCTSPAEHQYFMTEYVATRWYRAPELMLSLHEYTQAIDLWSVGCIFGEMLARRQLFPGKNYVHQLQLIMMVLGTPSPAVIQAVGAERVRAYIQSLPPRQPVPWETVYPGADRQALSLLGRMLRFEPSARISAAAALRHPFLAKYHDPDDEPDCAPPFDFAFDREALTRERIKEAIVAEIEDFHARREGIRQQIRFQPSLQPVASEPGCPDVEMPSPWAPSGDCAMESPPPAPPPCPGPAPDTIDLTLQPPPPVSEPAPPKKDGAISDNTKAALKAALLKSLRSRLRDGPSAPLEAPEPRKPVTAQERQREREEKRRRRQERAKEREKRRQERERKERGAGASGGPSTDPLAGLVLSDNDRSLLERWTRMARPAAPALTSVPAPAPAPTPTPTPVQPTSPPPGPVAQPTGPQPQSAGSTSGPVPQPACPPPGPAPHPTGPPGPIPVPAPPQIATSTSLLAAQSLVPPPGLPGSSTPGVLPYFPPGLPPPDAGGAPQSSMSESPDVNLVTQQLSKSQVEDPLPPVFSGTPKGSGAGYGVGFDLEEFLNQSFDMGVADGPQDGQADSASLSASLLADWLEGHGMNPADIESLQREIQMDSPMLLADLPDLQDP
# [17] = viability loss with induced miR-34 in A549 – imaging, A549 dox-inducible miR-34, nuclei and caspase counts, primary screen (AID 1347080;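 active = compounds whose cell count with miR-34 switched on is under 0.7 times the count with it off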); conditions: A549 miR-34 inducible, Hoechst nuclei count, 48 h
# F380Y = experiment: BK channel mutant inhibitors and activators – cell-based, U2OS BacMam, thallium flux, beta subunits, selectivity assay, profiling panel (AID 1259406;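 active = thallium flux through the channel raised or lowered by more than 3 SD from vehicle-only wells, actives on both sides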;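 also: initial slope of Thallos dye fluorescence rise after thallium is added; log ratio against the mean of 0.3% DMSO vehicle wells on the same plate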); conditions: U2OS BacMam BK variants, at 30 µM
# F380Y/beta2Delta = experiment: as above; conditions: U2OS BacMam BK variants, at 30 µM
# [18] = molecular target: Calcium-activated potassium channel subunit alpha-1 (Homo sapiens) + Leucine-rich repeat-containing protein 26 (Homo sapiens) (UniProt Q12791+Q2I0M4); experiment: as above; conditions: U2OS BacMam BK variants, F380Y/Slo1WT/gamma1, at 30 µM
# Sequence of Calcium-activated potassium channel subunit alpha-1 (Homo sapiens) + Leucine-rich repeat-containing protein 26 (Homo sapiens) (Q2I0M4 whole entry, looked up, one chain of several): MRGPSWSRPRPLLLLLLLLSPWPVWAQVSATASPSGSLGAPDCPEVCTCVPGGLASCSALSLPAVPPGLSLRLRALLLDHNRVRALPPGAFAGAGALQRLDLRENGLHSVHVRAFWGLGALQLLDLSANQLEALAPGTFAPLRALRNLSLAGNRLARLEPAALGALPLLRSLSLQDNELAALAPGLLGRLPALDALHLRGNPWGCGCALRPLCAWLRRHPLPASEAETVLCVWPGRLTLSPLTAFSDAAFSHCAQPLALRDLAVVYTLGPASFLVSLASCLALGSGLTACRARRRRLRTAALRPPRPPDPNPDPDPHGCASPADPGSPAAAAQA
# [19] = measured here: epithelial PC-3E GFP cell survival
# [20] = measured here: mesenchymal TEM4-18 mCherry cell survival
# [21] = MELAS cybrid survival, CellTiter-Glo 48 h, stronger effect = higher value
# [22] = Rieske KO mouse fibroblast survival, CellTiter-Glo 72 h
# [23] = stronger effect = lower value, cell number ratio, induced over uninduced
# [24] = measured here: relative caspase fold change +Dox/-Dox
# [25] = measured here: total cells with miR-34 induction, stronger effect = lower value
# [26] = measured here: total cells without miR-34 induction
structure (smiles),measurement,setting,value
Fc1ccc([C@@H]2CCNC[C@H]2COc2ccc3c(c2)OCO3)cc1,inhibition,[1],-1.19% (inactive)
same,inhibition,[2],-1.64% (inactive)
same,fluorescence ratio,[3],0.99 (inactive)
same,nuclear beta-catenin stimulation,[4]; at 10 µM,2.2% (inactive)
same,nuclear beta-catenin stimulation,"[4]; stimulation, at 2 µM",2.8%
same,insulin secretion stimulation,[5],11.8% (inactive)
same,viability decrease,[6],-148% (inactive)
same,tube area decrease,[7],46.2% (active)
same,GLP1 secretion stimulation,[8],1.4% (inactive)
same,inhibition of viability,[9],28.1% (inactive)
same,viability decrease (inhibition),[10],23% (inactive)
same,viability decrease (inhibition),[11],19.7% (inactive)
same,inhibition,[12],-2.44% (inactive)
same,red/green cell ratio (normalised),[13],0.99 (inactive)
same,normalised cell number,[13]; [19],0.48
same,normalised cell number,[13]; [20],0.47
same,z-score,[14]; [21],-0.279 (inactive) and -0.953 (inactive)
same,z-score,[14]; [22],-0.644 and -0.322
same,remaining NAD,[15],10 nM (inactive)
same,luciferase signal,[16],168 AU (inactive)
CC(=O)O[C@]1(C(C)=O)CC[C@H]2[C@@H]3C=C(C)C4=CC(=O)CC[C@]4(C)[C@H]3CC[C@@]21C,inhibition,[1],3.56% (inactive)
same,inhibition,[2],3.75% (inactive)
same,fluorescence ratio,[3],0.98 (inactive)
same,nuclear beta-catenin stimulation,[4]; at 10 µM,2.7% (inactive)
same,nuclear beta-catenin stimulation,"[4]; stimulation, at 2 µM",1.9%
same,insulin secretion stimulation,[5],0.1% (inactive)
same,viability decrease,[6],-86.9% (inactive)
same,tube area decrease,[7],-10.2% (inactive)
same,GLP1 secretion stimulation,[8],0% (inactive)
same,inhibition of viability,[9],46.5% (inactive)
same,viability decrease (inhibition),[10],59.6% (active)
same,viability decrease (inhibition),[11],22.4% (inactive)
same,inhibition,[12],-2.23% (inactive)
same,fold change,[17]; [23],0.793 (inactive) and 0.839 (inactive)
same,fold change,[17]; [24],1.65 and 1.15
same,cell count,[17]; [25],7300 and 6980
same,cell count,[17]; [26],9200 and 8320
same,z-score,[14]; [21],-0.444 (inactive) and 0.0969 (inactive)
same,z-score,[14]; [22],-0.239 and -0.33
same,remaining NAD,[15],10 nM (inactive)
same,luciferase signal,[16],52 AU (inactive)
same,log fold change Tl+ flux,F380Y,0.00819 (inactive)
same,log fold change Tl+ flux,F380Y/beta2Delta,0.0101 (inactive)
same,log fold change Tl+ flux,[18],-0.00133 (inactive)
OCCN(CCO)c1nc(N2CCCCC2)c2nc(N(CCO)CCO)nc(N3CCCCC3)c2n1,inhibition,[1],2.27% (inactive)
same,inhibition,[2],5.62% (inactive)
same,fluorescence ratio,[3],0.85 (inactive)
same,nuclear beta-catenin stimulation,[4]; at 10 µM,0.7% (inactive)
same,nuclear beta-catenin stimulation,"[4]; stimulation, at 2 µM",1.8%
same,insulin secretion stimulation,[5],0.7% (inactive)
same,viability decrease,[6],20.5% (inactive)
same,tube area decrease,[7],8.6% (inactive)
same,GLP1 secretion stimulation,[8],8% (inactive)
same,inhibition of viability,[9],61.4% (active)
same,viability decrease (inhibition),[10],41.1% (inactive)
same,viability decrease (inhibition),[11],4.3% (inactive)
same,inhibition,[12],11% (inactive)
same,red/green cell ratio (normalised),[13],1.08 (inactive)
same,normalised cell number,[13]; [19],1.13
same,normalised cell number,[13]; [20],1.22
same,z-score,[14]; [21],-0.622 (inactive) and 4.01 (active) and 2.55 (active)
same,z-score,[14]; [22],-0.0206 and -0.634 and 4.9
same,remaining NAD,[15],10 nM (inactive)
same,luciferase signal,[16],136 AU (inactive)
Nc1nc2ccc(OC(F)(F)F)cc2s1,inhibition,[1],-5.94% (inactive)
same,inhibition,[2],-0.87% (inactive)
same,fluorescence ratio,[3],0.87 (inactive)
same,nuclear beta-catenin stimulation,[4]; at 10 µM,0.7% (inactive)
same,nuclear beta-catenin stimulation,"[4]; stimulation, at 2 µM",-0.8%
same,insulin secretion stimulation,[5],-2.4% (inactive)
same,viability decrease,[6],32.5% (inactive)
same,tube area decrease,[7],34% (inactive)
same,GLP1 secretion stimulation,[8],0.6% (inactive)
same,inhibition of viability,[9],21.7% (inactive)
same,viability decrease (inhibition),[10],88.8% (active)
same,viability decrease (inhibition),[11],47.1% (inactive)
same,inhibition,[12],2.66% (inactive)
same,red/green cell ratio (normalised),[13],1.07 (inactive)
same,normalised cell number,[13]; [19],1.04
same,normalised cell number,[13]; [20],1.11
same,z-score,[14]; [21],0.0258 (inactive) and 0.56 (inactive) and -1.11 (inactive)
same,z-score,[14]; [22],0.111 and -0.202 and -1.33
same,remaining NAD,[15],10 nM (inactive)
O=C(c1ccccc1)c1ccc2n1CCC2C(=O)O (stereo unspecified),inhibition,[1],-2.77% (inactive)
same,inhibition,[2],-7.8% (inactive)
same,fluorescence ratio,[3],0.99 (inactive)
same,nuclear beta-catenin stimulation,[4]; at 10 µM,-0.4% (inactive)
same,nuclear beta-catenin stimulation,"[4]; stimulation, at 2 µM",-0.5%
same,insulin secretion stimulation,[5],0.8% (inactive)
same,viability decrease,[6],3.4% (inactive)
same,tube area decrease,[7],15.4% (inactive)
same,GLP1 secretion stimulation,[8],-3.6% (inactive)
same,inhibition of viability,[9],-1.1% (inactive)
same,viability decrease (inhibition),[10],1.1% (inactive)
same,viability decrease (inhibition),[11],11.4% (inactive)
same,inhibition,[12],6.58% (inactive)
same,red/green cell ratio (normalised),[13],1.03 (inactive)
same,normalised cell number,[13]; [19],1.2
same,normalised cell number,[13]; [20],1.24
same,z-score,[14]; [21],0.234 (inactive) and -0.244 (inactive) and -0.284 (inactive)
same,z-score,[14]; [22],-0.239 and 0.894 and -0.237
same,remaining NAD,[15],10 nM (inactive)
same,luciferase signal,[16],36 AU (inactive)
CC[C@]1(O)C[C@@H]2CN(CCc3c([nH]c4ccccc34)[C@@](C(=O)OC)(c3cc4c(cc3OC)N(C)[C@H]3[C@@](O)(C(=O)OC)[C@H](OC(C)=O)[C@]5(CC)C=CCN6CC[C@]43[C@@H]65)C2)C1,nuclear beta-catenin stimulation,[4]; at 10 µM,78.2% (active) and 46.4% (active)
same,nuclear beta-catenin stimulation,"[4]; stimulation, at 2 µM",49.7% and 61.6%
same,insulin secretion stimulation,[5],5.8% (inactive) and 3.65% (inactive)
same,viability decrease,[6],84.6% (active) and 97.7% (active)
same,tube area decrease,[7],108% (active) and 104% (active)
same,GLP1 secretion stimulation,[8],-1.3% (inactive) and 5.9% (inactive)
same,inhibition of viability,[9],79.8% (active) and 74.2% (active)
same,viability decrease (inhibition),[10],89.7% (active) and 76.2% (active)
same,viability decrease (inhibition),[11],84.7% (active) and 75.3% (active)
same,fold change,[17]; [23],1.08 (inactive)
same,fold change,[17]; [24],0.797
same,cell count,[17]; [25],794
same,cell count,[17]; [26],738
same,remaining NAD,[15],10 nM (inactive)
same,luciferase signal,[16],72 AU (inactive)
CCN(CC)CC(=O)Nc1c(C)cccc1C,inhibition,[1],-1.98% (inactive)
same,inhibition,[2],-0.87% (inactive)
same,fluorescence ratio,[3],0.96 (inactive)
same,nuclear beta-catenin stimulation,[4]; at 10 µM,-0.4% (inactive)
same,nuclear beta-catenin stimulation,"[4]; stimulation, at 2 µM",0.8%
same,insulin secretion stimulation,[5],-1.4% (inactive)
same,viability decrease,[6],-9.9% (inactive)
same,tube area decrease,[7],9.2% (inactive)
same,GLP1 secretion stimulation,[8],0.9% (inactive)
same,inhibition of viability,[9],-5.2% (inactive)
same,viability decrease (inhibition),[10],-0.2% (inactive)
same,viability decrease (inhibition),[11],0.45% (inactive)
same,inhibition,[12],-1.54% (inactive)
same,red/green cell ratio (normalised),[13],1.11 (inactive)
same,normalised cell number,[13]; [19],1.01
same,normalised cell number,[13]; [20],1.12
same,z-score,[14]; [21],-0.329 (inactive) and 0.222 (inactive) and 0.215 (inactive)
same,z-score,[14]; [22],-0.148 and 0.143 and 0.303
same,remaining NAD,[15],10 nM (inactive)
same,luciferase signal,[16],48 AU (inactive)
same,log fold change Tl+ flux,F380Y,0.00448 (inactive)
same,log fold change Tl+ flux,F380Y/beta2Delta,-0.0588 (inactive)
same,log fold change Tl+ flux,[18],0.0193 (inactive)

# — PubChem BioAssay
